Data taken from PubChem BioAssay.
Several values for one entry are separate records, joined by “and”; a condition that tells them apart may be missing. Equal entries are not always repeated. Inconclusive results are not listed. For some of these results: Entries with a potency or affinity are not part of this list. Activity calls are given as the source filed them.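 Rule for the calls, unless noted: active = at least 20% inhibition of 6-phosphogluconate dehydrogenase activity; inactive = the rest.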

Tests used:
[1] = P. berghei load reduction in hepatocytes – cell-based, HepG2, luciferase luminescence, HepG2 viability, primary screen (AID 624349; in the data active = parasite load remaining mostly below about 12%, no sharp cut-off; inactive = mostly above about 10%;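 note: 100% = mean of DMSO negative control wells on the same plate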); details: P. berghei liver stage in HepG2, luciferase luminescence, concentration not given here; parasite load remaining: stronger effect = lower value; viability: measured here: HepG2 viability without parasites
[2] = target: 6-phosphogluconate dehydrogenase, decarboxylating (Homo sapiens) (UniProt P52209); test: inhibition of human phosphogluconate dehydrogenase – biochemical, recombinant enzyme, NADPH absorbance, primary screen (AID 1159550); details: recombinant 6PGD, NADPH absorbance 341 nm; at 10 µM; stronger effect = higher value
[3] = viability loss in pontine glioma line – cell-based, SU-DIPG-XVII, MIPE5.0, CellTiter-Glo, qHTS, dose response (AID 1347060; cut-off not given, nearly all actives have AC50 up to about 26 µM); details: CellTiter-Glo ATP luminescence
[4] = viability loss in pontine glioma line – cell-based, SU-DIPG-XIII, MIPE4.0, CellTiter-Glo, qHTS, dose response (AID 1347061; cut-off not given, nearly all actives have AC50 up to about 37 µM;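 note: cells exposed to compound for 48 hours before readout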); details: CellTiter-Glo ATP luminescence
[5] = viability loss in pontine glioma line – cell-based, JHH-DIPG-1, MIPE4.0, CellTiter-Glo, qHTS, dose response (AID 1347062; cut-off not given, nearly all actives have AC50 up to about 27 µM); details: JHH-DIPG-1 viability, CellTiter-Glo ATP luminescence
[6] = viability loss in pontine glioma line – cell-based, SU-DIPG-IV, MIPE4.0, CellTiter-Glo, qHTS, dose response (AID 1347063; cut-off not given, nearly all actives have AC50 up to about 30 µM;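 note: compound exposure lasted 48 hours before the viability readout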); details: CellTiter-Glo ATP luminescence
[7] = viability loss in pontine glioma line – cell-based, SU-DIPG-XIII, MIPE5.0, CellTiter-Glo, qHTS, dose response (AID 1347064; cut-off not given, nearly all actives have AC50 up to about 23 µM); details: CellTiter-Glo ATP luminescence
[8] = viability loss in pontine glioma line – cell-based, SU-DIPG-XXV, MIPE5.0, CellTiter-Glo, qHTS, dose response (AID 1347065; cut-off not given, nearly all actives have AC50 up to about 26 µM;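 note: cells exposed to compound for 48 hours before ATP readout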); details: CellTiter-Glo ATP luminescence
[9] = JHH-DIPG-1 glioma cell viability, MIPE5.0 library, CellTiter-Glo luminescence, qHTS (AID 1347067; cut-off not given, nearly all actives have AC50 up to about 26 µM;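 note: cells exposed to compound for 48 hours before readout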); details: JHH-DIPG-1 glioma viability, CellTiter-Glo ATP luminescence
[10] = growth inhibition of DIPG cells – cell-based, MIPE5.0 library, qHTS (AID 1347068; cut-off not given, nearly all actives have IC50 up to about 30 µM); details: SU-DIPG-XXV viability
[11] = viability loss with induced miR-34 in A549 – imaging, A549 dox-inducible miR-34, nuclei and caspase counts, primary screen (AID 1347080;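 active = compounds whose cell count with miR-34 switched on is under 0.7 times the count with it off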); details: A549 miR-34 inducible, Hoechst nuclei count, 48 h
[12] = compounds altering HSF1 focus formation in cells – imaging, Selleck Cancer Library (AID 1347162; in the data active = plate-normalised HSF1 focus index below about 0.46); details: human cells, HSF1 nuclear foci imaging, at 10 µM; SSMD: measured here: HSF1 foci SSMD mean; cell count: measured here: cell number; plate-normalised HSF1 focus index: stronger effect = lower value
[13] = MELAS cybrid and Rieske KO viability enhancers – cell-based, MELAS cybrids, Rieske KO mouse fibroblasts, CellTiter-Glo, primary screen (AID 1508586;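 active = mean z-score across replicates of 1.96 or higher in either the MELAS or the Rieske mutant cell line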;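 note: z relative to plate mean and SD of compound and empty wells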); details: low glucose
[14] = target: NAD(+) hydrolase SARM1 (Homo sapiens) (UniProt Q6SZW1); test: blocking NAD cleavage by SARM1 SAM-TIR – cell lysate, NAD-Glo luminescence (AID 1508614;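 active = compound whose remaining NAD level is above about 45 nM, limit read from the data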;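 note: higher remaining NAD means stronger inhibition of SARM1 NADase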); details: SAM-TIR HEK293T lysate NADase, at 1 µM, stronger effect = higher value
[15] = target: Mitogen-activated protein kinase 7 (Homo sapiens) (UniProt Q13164); test: Gal4-ERK5 driven luciferase induction – cell-based, HTS, primary screen (AID 1508626;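 active = luciferase signal above three times the same-plate solvent-only control wells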;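 note: luciferase driven by Gal4-ERK5 fusion binding five Gal4 sites before minimal TATA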); details: HeLa Gal4-ERK5 transactivation, 18 h, at 5 µM, stronger effect = higher value
[16] = galactose survival enhancers in mitochondrial complex I cybrids – cell-based, galactose medium, ATP luminescence, primary screen (AID 1645843;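 active = z-score of at least 1.8 in each of two replicates, scored against plate mean and spread of sample wells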;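 note: positive z means more ATP and so rescue of galactose-driven cybrid death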); details: complex I mutant cybrid cells, 72 h, stronger effect = higher value
[17] = tested on: Aerobactin synthetase IucA (Klebsiella pneumoniae hvKP1); test: IucA enzyme inhibition, primary screen, biochemical, Spectrum library (AID 1346200; call rule not given here;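 note: 100% = wells without compound and 0% = wells lacking enzyme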); details: malachite green pyrophosphate, A620, at 8 µM, stronger effect = lower value
[18] = growth inhibition of DIPG cells – cell-based, MIPE4.0 library, CellTiter-Glo luminescence, qHTS (AID 1347066; cut-off not given, nearly all actives have AC50 up to about 30 µM;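 note: cells exposed to compound for 48 hours before readout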); details: SU-DIPG-VI viability, CellTiter-Glo ATP luminescence
[19] = target: ATP-dependent translocase ABCB1 (Homo sapiens) (UniProt P08183); test: P-glycoprotein substrate transport blockade – cell-based (AID 377; in the data active = fluorescence slope change above about 50%); details: MDR1-expressing cells, fluorescent substrate accumulation slope; stronger effect = higher value; concentration not given here
[20] = compounds altering viability of human ES cells (AID 493140; call rule not given here;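 note: cells exposed to compounds for four days before counting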); details: human embryonic stem cell survival screen; stronger effect = higher value
[21] = blockers of MitoPT in mitochondria (AID 1580; call rule not given here); details: isolated mitochondria, permeability transition inhibition
[22] = blockers of polyQ-driven CASP3 activation – cell-based (AID 1583); details: polyglutamine-induced caspase-3 activation, cell assay; stronger effect = higher value;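 tested at 10 µM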
[23] = yeast 75Q aggregation reduction – 75Q-TubU reporter (AID 1593); details: Yeast 75Q polyglutamine aggregation reporter
[24] = restoration of touch response, mutant HTT neurons – whole organism, C. elegans mechanosensory neurons, N-terminal huntingtin (AID 1599); details: C. elegans polyQ-huntingtin mechanosensory neurons, stronger effect = higher value
[25] = blockers of cytochrome c efflux from mitochondria – biochemical, purified mitochondria (AID 1603); details: stronger effect = lower value;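 note: mouse liver mitochondria challenged with calcium chloride; signal normalized to the plate average as 100%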
[26] = polyglutamine aggregate formation blockers (AID 1604); details: polyglutamine-induced protein aggregation inhibition assay; stronger effect = higher value; tested at 2.5 µM
[27] = rescue of PC12 cells from polyQ htt toxicity – LDH release (AID 1610); details: PC12 mutant huntingtin toxicity, final LDH at 4 uM, stronger effect = lower value
[28] = glutamate transport activators, MN-1 cells, MN-1 cell line (AID 1612); details: MN-1 motor neuron cells, stronger effect = higher value;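 note: tested at 1 µM final; 0% = mean of DMSO vehicle wells on each plate; positive means more glutamate uptake than control and negative means less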
[29] = 75Q-TubH aggregate inhibition, S. cerevisiae, yeast (AID 1616); details: S. cerevisiae 75Q-TubH polyglutamine aggregation suppression; stronger effect = higher value
[30] = blockers of cellular phospholipid synthesis – cell-based, LOPAC library, screen 4, primary screen (AID 1347384; call rule not given here); details: animal cells, phospholipid biosynthesis inhibition screen; at 10 µM
[31] = antimalarial activity against Dd2 strain (AID 2302;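 active = growth inhibition above 50% at the single 2 µM test dose, taken to imply half-maximal potency below 2 µM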;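 note: 0% = DMSO untreated growth and 100% = chloroquine plus artemisinin killed control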); details: P. falciparum Dd2 in RBCs, LDH growth readout, 72 h; at 2 µM; stronger effect = higher value
[32] = human hepatoma cell viability loss – ATP luminescence, cytotoxicity control for P. falciparum antimalarial project, primary screen (AID 2303;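 active = inhibition above 50%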;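 note: 0% = DMSO wells and 100% = digitonin-killed cells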); details: HepG2 viability, 24-48 h, at 10 µM, stronger effect = higher value
[33] = target: L-lactate dehydrogenase (Plasmodium falciparum (isolate CDC / Honduras)) (UniProt Q27743); test: PfLDH activity inhibition – cell lysate, 3D7 strain, counter-screen for P. falciparum growth inhibition project (AID 2304; call rule not given here;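 note: 0% = vehicle and 100% = reference inhibitor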); details: P. falciparum 3D7 crude extract, LDH APAD/NBT absorbance; at 2 µM; stronger effect = higher value
[34] = inhibition of 3D7 malaria parasite growth – strain 3D7 (AID 2306; call rule not given here;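 note: 0% = DMSO wells and 100% = chloroquine plus artemisinin control wells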); details: P. falciparum 3D7 erythrocytic growth, LDH absorbance, 72 h; at 2 µM; stronger effect = higher value
[35] = target: Calcium-dependent protein kinase 1 (Plasmodium falciparum (isolate 3D7)) (UniProt P62344); test: PfCDPK1 kinase inhibitors, biochemical, TCAMS library (AID 1159585; cut-off not given, nearly all actives have IC50 up to about 0.98 µM;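 note: inhibitors leave more ATP so luminescence rises with inhibition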); details: recombinant PfCDPK1, Kinase-Glo ATP depletion luminescence
[36] = target: Plasmodium falciparum protein kinase 6 (PK6, PF3D7_1337100) (UniProt Q8IDW1); test: PfPK6 kinase inhibitors, biochemical, TCAMS library (AID 1159586; call rule not given here); details: recombinant PfPK6, Kinase-Glo ATP depletion luminescence
[37] = target: Protein kinase 7 (PK7), Plasmodium falciparum 3D7 (PF3D7_0213400) (UniProt Q7YTF7); test: inhibition of Plasmodium PK7 catalytic activity – biochemical, TCAMS antimalarial set, Kinase-Glo luminescence (AID 1159587; call rule not given here); details: recombinant PfPK7, Kinase-Glo ATP depletion luminescence
[38] = target: Calcium-dependent protein kinase 4 (Plasmodium falciparum (isolate 3D7)) (UniProt Q8IBS5); test: PfCDPK4 kinase inhibitors, biochemical, TCAMS library (AID 1159588; cut-off not given, nearly all actives have IC50 up to about 0.91 µM); details: recombinant PfCDPK4, Kinase-Glo ATP depletion luminescence
[39] = measured here: relative caspase fold change +Dox/-Dox
[40] = measured here: total cells with miR-34 induction, stronger effect = lower value
[41] = measured here: total cells without miR-34 induction

6-phosphogluconate dehydrogenase, decarboxylating (Homo sapiens), sequence (P52209 whole entry, looked up): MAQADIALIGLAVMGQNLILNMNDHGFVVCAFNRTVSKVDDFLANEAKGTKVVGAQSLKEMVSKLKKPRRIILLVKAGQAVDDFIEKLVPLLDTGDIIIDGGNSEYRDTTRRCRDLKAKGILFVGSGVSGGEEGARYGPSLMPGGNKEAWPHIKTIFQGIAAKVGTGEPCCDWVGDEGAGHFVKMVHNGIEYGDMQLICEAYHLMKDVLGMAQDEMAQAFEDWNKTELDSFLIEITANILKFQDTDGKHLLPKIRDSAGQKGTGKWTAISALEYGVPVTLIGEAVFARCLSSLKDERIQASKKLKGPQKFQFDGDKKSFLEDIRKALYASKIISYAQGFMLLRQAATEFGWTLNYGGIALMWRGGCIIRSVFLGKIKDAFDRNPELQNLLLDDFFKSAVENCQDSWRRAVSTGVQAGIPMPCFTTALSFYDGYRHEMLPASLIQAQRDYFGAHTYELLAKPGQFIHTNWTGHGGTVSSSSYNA
NAD(+) hydrolase SARM1 (Homo sapiens), sequence (Q6SZW1 whole entry, looked up, the tested form may be a part): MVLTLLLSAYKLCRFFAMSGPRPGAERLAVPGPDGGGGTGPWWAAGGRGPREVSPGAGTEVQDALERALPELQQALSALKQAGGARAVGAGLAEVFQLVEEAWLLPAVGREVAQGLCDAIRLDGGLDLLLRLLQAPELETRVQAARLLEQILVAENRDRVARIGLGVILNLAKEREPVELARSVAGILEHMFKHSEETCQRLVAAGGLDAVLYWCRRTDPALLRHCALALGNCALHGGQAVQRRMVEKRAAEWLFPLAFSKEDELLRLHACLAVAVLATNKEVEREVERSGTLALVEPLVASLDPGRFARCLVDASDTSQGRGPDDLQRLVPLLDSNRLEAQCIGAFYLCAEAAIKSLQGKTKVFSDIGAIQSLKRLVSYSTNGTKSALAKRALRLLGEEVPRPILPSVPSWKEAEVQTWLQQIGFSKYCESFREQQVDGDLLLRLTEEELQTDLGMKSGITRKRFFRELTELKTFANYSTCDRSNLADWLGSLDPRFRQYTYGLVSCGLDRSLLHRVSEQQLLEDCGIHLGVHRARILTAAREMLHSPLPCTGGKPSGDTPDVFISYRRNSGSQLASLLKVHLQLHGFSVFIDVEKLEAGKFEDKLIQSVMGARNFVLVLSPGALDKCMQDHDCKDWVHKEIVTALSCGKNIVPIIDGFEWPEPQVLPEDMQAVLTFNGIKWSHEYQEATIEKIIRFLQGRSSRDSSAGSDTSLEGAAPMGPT
Mitogen-activated protein kinase 7 (Homo sapiens), sequence (Q13164 whole entry, looked up, the tested form may be a part): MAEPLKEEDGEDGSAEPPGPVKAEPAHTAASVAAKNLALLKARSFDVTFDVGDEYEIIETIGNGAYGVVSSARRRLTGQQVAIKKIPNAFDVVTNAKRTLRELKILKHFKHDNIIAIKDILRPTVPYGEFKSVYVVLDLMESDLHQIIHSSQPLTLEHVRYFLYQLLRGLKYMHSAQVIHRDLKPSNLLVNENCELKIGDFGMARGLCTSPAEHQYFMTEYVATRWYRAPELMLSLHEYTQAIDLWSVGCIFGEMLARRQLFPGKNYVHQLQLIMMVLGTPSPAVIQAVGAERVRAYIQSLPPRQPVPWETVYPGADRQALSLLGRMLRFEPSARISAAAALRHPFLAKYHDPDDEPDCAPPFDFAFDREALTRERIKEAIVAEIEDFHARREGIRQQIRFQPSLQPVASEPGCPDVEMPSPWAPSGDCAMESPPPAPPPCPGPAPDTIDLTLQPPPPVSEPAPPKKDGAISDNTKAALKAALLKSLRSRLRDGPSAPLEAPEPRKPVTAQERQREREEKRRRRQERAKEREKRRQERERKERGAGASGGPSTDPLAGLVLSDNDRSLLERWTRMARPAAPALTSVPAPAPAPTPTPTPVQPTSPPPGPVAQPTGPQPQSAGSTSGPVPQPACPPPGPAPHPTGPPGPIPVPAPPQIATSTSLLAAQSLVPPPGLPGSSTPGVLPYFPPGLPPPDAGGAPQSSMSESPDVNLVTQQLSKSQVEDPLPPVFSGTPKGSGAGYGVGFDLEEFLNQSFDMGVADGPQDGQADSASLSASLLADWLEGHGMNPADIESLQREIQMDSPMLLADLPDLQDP
Plasmodium falciparum protein kinase 6 (PK6, PF3D7_1337100), sequence (Q8IDW1 1-305): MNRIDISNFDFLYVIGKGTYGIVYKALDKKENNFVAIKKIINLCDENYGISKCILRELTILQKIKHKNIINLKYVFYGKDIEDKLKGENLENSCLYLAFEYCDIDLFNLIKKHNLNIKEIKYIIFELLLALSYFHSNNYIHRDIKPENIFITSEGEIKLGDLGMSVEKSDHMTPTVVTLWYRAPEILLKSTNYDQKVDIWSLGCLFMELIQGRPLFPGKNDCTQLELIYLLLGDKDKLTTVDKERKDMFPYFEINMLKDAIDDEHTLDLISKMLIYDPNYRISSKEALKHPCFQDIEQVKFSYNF
ATP-dependent translocase ABCB1 (Homo sapiens), sequence (P08183 whole entry, looked up): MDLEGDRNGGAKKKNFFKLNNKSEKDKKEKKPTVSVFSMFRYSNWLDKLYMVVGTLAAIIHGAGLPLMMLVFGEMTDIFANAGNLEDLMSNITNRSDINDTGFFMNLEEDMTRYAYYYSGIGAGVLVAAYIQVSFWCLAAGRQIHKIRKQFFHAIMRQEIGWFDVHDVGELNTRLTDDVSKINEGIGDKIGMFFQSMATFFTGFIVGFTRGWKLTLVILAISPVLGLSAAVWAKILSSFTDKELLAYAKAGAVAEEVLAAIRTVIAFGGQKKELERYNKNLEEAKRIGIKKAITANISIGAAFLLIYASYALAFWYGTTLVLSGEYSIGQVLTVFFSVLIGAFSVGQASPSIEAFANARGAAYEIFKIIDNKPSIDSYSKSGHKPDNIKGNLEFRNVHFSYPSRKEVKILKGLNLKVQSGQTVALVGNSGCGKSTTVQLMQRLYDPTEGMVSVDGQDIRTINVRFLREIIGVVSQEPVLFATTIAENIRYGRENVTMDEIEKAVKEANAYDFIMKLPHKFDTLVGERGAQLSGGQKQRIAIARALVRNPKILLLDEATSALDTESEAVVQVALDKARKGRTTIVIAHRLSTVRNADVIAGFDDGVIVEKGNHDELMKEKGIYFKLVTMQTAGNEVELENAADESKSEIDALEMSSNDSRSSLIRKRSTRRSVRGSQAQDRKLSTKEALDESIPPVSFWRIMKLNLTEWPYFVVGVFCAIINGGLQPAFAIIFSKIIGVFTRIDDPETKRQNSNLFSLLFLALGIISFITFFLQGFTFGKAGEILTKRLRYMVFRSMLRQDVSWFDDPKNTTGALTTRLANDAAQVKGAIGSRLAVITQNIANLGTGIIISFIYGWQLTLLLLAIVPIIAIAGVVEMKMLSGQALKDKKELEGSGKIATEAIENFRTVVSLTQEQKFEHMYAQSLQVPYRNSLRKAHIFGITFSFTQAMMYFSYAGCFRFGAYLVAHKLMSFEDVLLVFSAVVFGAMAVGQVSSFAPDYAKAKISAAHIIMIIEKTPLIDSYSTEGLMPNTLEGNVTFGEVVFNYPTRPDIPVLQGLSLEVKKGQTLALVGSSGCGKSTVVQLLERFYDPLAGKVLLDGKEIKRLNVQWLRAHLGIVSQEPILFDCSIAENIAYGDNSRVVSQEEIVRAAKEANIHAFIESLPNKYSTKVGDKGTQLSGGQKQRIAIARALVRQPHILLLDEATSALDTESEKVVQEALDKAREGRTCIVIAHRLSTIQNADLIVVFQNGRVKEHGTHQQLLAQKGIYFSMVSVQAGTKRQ
L-lactate dehydrogenase (Plasmodium falciparum (isolate CDC / Honduras)), sequence (Q27743 whole entry, looked up): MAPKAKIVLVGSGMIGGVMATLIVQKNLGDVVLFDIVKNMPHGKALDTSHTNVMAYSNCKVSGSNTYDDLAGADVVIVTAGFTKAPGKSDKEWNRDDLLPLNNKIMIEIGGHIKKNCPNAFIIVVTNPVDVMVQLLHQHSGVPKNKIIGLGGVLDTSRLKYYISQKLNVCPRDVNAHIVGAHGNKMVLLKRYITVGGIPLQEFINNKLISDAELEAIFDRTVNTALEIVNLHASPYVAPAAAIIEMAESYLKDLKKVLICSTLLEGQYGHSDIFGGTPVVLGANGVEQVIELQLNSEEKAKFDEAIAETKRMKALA
Calcium-dependent protein kinase 4 (Plasmodium falciparum (isolate 3D7)), sequence (Q8IBS5 whole entry, looked up): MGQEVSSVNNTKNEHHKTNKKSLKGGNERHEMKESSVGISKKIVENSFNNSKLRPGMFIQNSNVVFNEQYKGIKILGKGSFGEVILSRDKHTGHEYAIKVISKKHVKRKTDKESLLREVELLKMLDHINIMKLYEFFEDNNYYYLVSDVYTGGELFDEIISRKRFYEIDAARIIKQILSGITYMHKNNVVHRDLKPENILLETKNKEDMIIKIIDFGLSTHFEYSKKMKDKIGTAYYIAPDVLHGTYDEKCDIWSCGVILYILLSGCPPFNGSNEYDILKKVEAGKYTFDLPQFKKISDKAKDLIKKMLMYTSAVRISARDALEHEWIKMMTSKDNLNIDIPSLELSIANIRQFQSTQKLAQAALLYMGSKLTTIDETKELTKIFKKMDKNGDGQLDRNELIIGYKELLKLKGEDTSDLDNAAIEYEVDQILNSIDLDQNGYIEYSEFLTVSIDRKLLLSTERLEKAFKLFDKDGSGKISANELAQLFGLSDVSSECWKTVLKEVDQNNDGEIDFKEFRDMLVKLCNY
Protein kinase 7 (PK7), Plasmodium falciparum 3D7 (PF3D7_0213400), sequence (Q7YTF7 1-343): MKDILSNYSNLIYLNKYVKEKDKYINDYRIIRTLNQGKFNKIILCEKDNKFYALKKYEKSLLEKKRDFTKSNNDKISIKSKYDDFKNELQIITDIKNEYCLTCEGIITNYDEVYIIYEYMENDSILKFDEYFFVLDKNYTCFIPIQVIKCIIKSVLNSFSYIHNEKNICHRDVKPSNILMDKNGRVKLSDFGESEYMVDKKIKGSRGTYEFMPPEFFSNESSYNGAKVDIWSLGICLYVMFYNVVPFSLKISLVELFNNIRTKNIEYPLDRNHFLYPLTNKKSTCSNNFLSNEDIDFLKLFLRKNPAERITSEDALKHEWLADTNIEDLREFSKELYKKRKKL

C[C@]12CCC(=O)C(O)=C1CC[C@@H]1[C@@H]2CC[C@]2(C)C(=O)CC[C@@H]12
parasite load remaining [1]: 20.3% (inactive)
viability [1]: 80.5%
inhibition [2]: -18.3% (inactive)
outcome [3]: inactive
outcome [4]: inactive
outcome [5]: inactive
outcome [6]: inactive
outcome [7]: inactive
outcome [8]: inactive
outcome [9]: inactive
outcome [10]: inactive
fold change ([11]; stronger effect = lower value): 0.801 (inactive)
fold change [11, 39]: 1.62
cell count [11, 40]: 8120
cell count [11, 41]: 10100
SSMD [12]: 1.39
cell count [12]: 6710
plate-normalised HSF1 focus index [12]: 1.07 (inactive)
z-score ([13]; MELAS cybrid survival, CellTiter-Glo 48 h, stronger effect = higher value): 1.07 (inactive) and 0.415 (inactive)
z-score ([13]; Rieske KO mouse fibroblast survival, CellTiter-Glo 72 h): -0.144 and -0.532
remaining NAD [14]: 10 nM (inactive)
luciferase signal [15]: 48 AU (inactive)
z-score [16]: 0.27 (inactive)

COc1ccc(C(=O)O[C@H]2CC[C@@]3(C)[C@@H]4CC[C@H]5[C@]6(O)C[C@H](O)[C@@]7(O)[C@@H](CN8C[C@@H](C)CC[C@H]8[C@@]7(C)O)[C@]6(O)C[C@@]53O[C@]24O)cc1OC
inhibition [2]: 9.47% (inactive)
fold change ([11]; stronger effect = lower value): 0.935 (inactive)
fold change [11, 39]: 1.54
cell count [11, 40]: 6050
cell count [11, 41]: 6480

CC(C)(C)C(=O)C(Oc1ccc(Cl)cc1)n1cncn1 (stereo not given)
inhibition [2]: 12.8% (inactive)
activity remaining [17]: 127% (inactive)
luciferase signal [15]: 44 AU (inactive)

CCCCCC[C@H]1C(=O)O[C@H](C)[C@H](NC(=O)c2cccc(NC=O)c2O)C(=O)O[C@@H](C)[C@@H]1OC(=O)CC(C)C
inhibition [2]: 3.85% (inactive)
AC50 [18]: 1320 nM (active)

CN1Cc2c(ccc3c2OCO3)[C@@H]2[C@H]1c1cc3c(cc1C[C@@H]2O)OCO3
fluorescence slope change [19]: 54.5% (active)
survival [20]: 0.417 (inactive)
parasite load remaining [1]: 92.6% (inactive)
viability [1]: 77.6%
inhibition [2]: 7.55% (inactive)

CO[C@@H]1C[C@@H](C[C@H]2CC[C@H](C)[C@H]([C@@H](C)C(=O)O)O2)O[C@]2(O[C@](C)([C@H]3CC[C@@](C)(C4O[C@@H](C5O[C@@](O)(CO)[C@H](C)C[C@@H]5C)C[C@@H]4C)O3)C[C@H]2C)[C@@H]1C (stereo not given in full)
EC50 [21]: 175 nM (active)
inhibition [22]: 49.6%
score [23]: 0.17
rescue above control [24]: 2.36
cytochrome c release ratio [25]: 0.42
inhibition of aggregation [26]: -0.07%
normalised LDH release [27]: 0.812
glutamate uptake change [28]: -43.9%
aggregation suppression score [29]: 0.0976
inhibition [2]: 10.1% (inactive)

COP(=S)(OC)Oc1ccc([N+](=O)[O-])cc1
inhibition [2]: -0.396% (inactive)
luciferase signal [15]: 72 AU (inactive)

CC(=O)OCC1=C(C(=O)O)N2C(=O)[C@@H](NC(=O)CCC[C@@H](N)C(=O)O)[C@H]2SC1
inhibition [2]: -2.43% (inactive)
outcome [30]: inactive
remaining NAD [14]: 10 nM (inactive)

C[C@H]1O[C@@H](O[C@H]2[C@@H](O)C[C@H](O[C@H]3[C@@H](O)C[C@H](O[C@H]4CC[C@@]5(C)[C@H](CC[C@@H]6[C@@H]5CC[C@]5(C)[C@@H](C7=CC(=O)OC7)[C@@H](O)C[C@]65O)C4)O[C@@H]3C)O[C@@H]2C)C[C@H](O)[C@@H]1O
inhibition [2]: -2.27% (inactive)
luciferase signal [15]: 16 AU (inactive)

CC1(C)C(=O)C=C[C@]2(C)[C@H]3CC[C@@]4(C)[C@H](c5ccoc5)OC(=O)[C@H]5O[C@]54[C@]3(C)[C@H](O)C[C@@H]12
inhibition [2]: 3.18% (inactive)
luciferase signal [15]: 16 AU (inactive)

Cc1cccc(N2CCN(Cc3cc(Cl)ccc3O)CC2)c1C
growth inhibition [31]: 96% (active)
inhibition [32]: -2% (inactive)
inhibition [33]: 2% (inactive)
growth inhibition [34]: 96% (active)
outcome [35]: inactive
outcome [36]: inactive
outcome [37]: inactive
outcome [38]: inactive

Cc1c(O)c(O)cc2c1CC=C1[C@@]2(C)CC[C@@]2(C)[C@@H]3C[C@](C)(C(=O)O)CC[C@]3(C)CC[C@]12C
inhibition [2]: -26.2% (inactive)
luciferase signal [15]: 128 AU (inactive)

C[C@@H]1[C@H](O)[C@@H](C)/C=C/C=C/CC/C=C/C=C/C=C/C=C/C(O[C@H]2O[C@H](C)[C@@H](O)[C@H](N)[C@@H]2O)CC2O[C@](O)(CC(O)C(O)CCC(O)CC(O)CC(O)CC(=O)O[C@H]1C)CC(O)C2C(=O)O (stereo not given in full)
inhibition [2]: 8.65% (inactive)
remaining NAD [14]: 10 nM (inactive)
luciferase signal [15]: 56 AU (inactive)
